These results are taken from PubChem BioAssay AID2205 (University of Pittsburgh Molecular Library Screening Center, 2009).

Structures are written as SMILES. Hit rate of the full screen: of about 200,000 compounds, about 1,600 (0.8%) were called active. The sample holds actives, similar compounds and a random draw of the others, so the mix is not that of the screen.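 The calls were made as follows: active = plate Z-score above 3 for both tubulin-high and condensed-nucleus cell shares, with cell loss under 80%, at 10 µM; inactive = the rest, inconclusive results apart.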

This test in a line: microtubule stabilizers in HeLa cells, primary screen, imaging, high-content imaging (AID 2205).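 As to % tubulin-high responders: anti alpha tubulin signal scored within the nucleus-defined area of each cell.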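 As to toxicity: 0% = mean cell density of plate MIN control wells and 100% = no cells.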 Conditions: HeLa tubulin immunostaining HCS, 24 h, at 10 µM; % Hoechst-high responders: measured here: nuclear condensation Hoechst responders, stronger effect = higher value, share of cells brighter than vehicle mean+2SD; % tubulin-high responders: stronger effect = higher value, share of cells brighter than vehicle mean+2SD; toxicity: measured here: cytotoxicity by cell density.
`O=C(NNc1ccccn1)c1ccc(Cl)nc1`: the % Hoechst-high responders came out at 2.04%, the % tubulin-high responders is 3.3% (inactive) and the toxicity is 8.78%.

With `O=C(N/N=C/c1ccc(OCC2COCCO2)cc1)c1ccc(Br)cc1` (stereo not drawn), the % Hoechst-high responders is 1.72%, the % tubulin-high responders is 2.47% (inactive) and the toxicity was found to be 8.95%.

`Cc1oc2cc([N+](=O)[O-])c(O)c([N+](=O)[O-])c2c1C(=O)c1ccc(Br)cc1`: the % Hoechst-high responders was found to be 1.62%, the % tubulin-high responders is 3.42% (inactive) and the toxicity is 6.71%.

Take `C=CCSC1=C(C#N)C(c2cc(Br)c(O)c(OC)c2)CC(=O)N1` (stereo not drawn): the % Hoechst-high responders is 5.45%, the % tubulin-high responders is 1.66% (inactive) and the toxicity was 9.07%.

With `Cc1ccc(/C=N/NC(=O)c2sccc2OCc2ccc(F)cc2)cc1`, the % Hoechst-high responders came to 18.4%, the % tubulin-high responders is 39.2% (active) and the toxicity amounted to 68.8%.

Turning to `CCOC(=O)CSC1=C(C#N)C(c2sccc2C)CC(=O)N1` (stereo not drawn), the % Hoechst-high responders was 46%, the % tubulin-high responders was 25.8% (active) and the toxicity was 48.2%.

With `Cc1nnc(NC(=O)CSc2nccn2-c2cccc(C)c2C)s1`, the % Hoechst-high responders was determined as 21%, the % tubulin-high responders is 19.7% (active) and the toxicity worked out at 64.4%.

Regarding `Cc1ccc2nc(-c3ccncc3)cc(C(=O)Nc3ccc(OC(F)F)cc3)c2c1`, the % Hoechst-high responders came to 37%, the % tubulin-high responders is 13.9% (active) and the toxicity worked out at 27.1%.

For `Cc1ccc(C(=O)NC(=S)Nc2ccccc2C)cc1`, the % Hoechst-high responders is 1.22%, the % tubulin-high responders was 1.11% (inactive) and the toxicity was found to be 8.22%.

Turning to `CCC(=O)/C(=C(/O)c1ccccc1)c1nc2ccccc2[nH]1`, the % Hoechst-high responders amounted to 1.47%, the % tubulin-high responders was 1.53% (inactive) and the toxicity is 1.79%.

With `COc1ccc(NC(C(=O)Nc2cccc(C(C)=O)c2)c2ccccc2)cc1` (stereo not drawn), the % Hoechst-high responders is 4.94%, the % tubulin-high responders was 2.7% (inactive) and the toxicity stood at 7.43%.

Turning to `Cc1cccc(C)c1NC(=O)CSc1ccc([N+](=O)[O-])cn1`, the % Hoechst-high responders came out at 2.4%, the % tubulin-high responders was 2.2% (inactive) and the toxicity is 2.93%.

Turning to `CC(C)(C)NC(=O)Cn1cnc2cc([N+](=O)[O-])ccc2c1=O`, the % Hoechst-high responders is 1.76%, the % tubulin-high responders was 5.69% (inactive) and the toxicity was 5.93%.

For `CC(C)Cc1nc(Nc2ccc(S(=O)(=O)N3CCCC3)cc2)c2nnn(Cc3ccccc3)c2n1`, the % Hoechst-high responders worked out at 2.68%, the % tubulin-high responders was 3.7% (inactive) and the toxicity was determined as 11.3%.

In the case of `CCc1nc2ccccc2c(C(=O)NCc2ccc(OC)cc2)c1C`, the % Hoechst-high responders turned out to be 2.73%, the % tubulin-high responders is 2.02% (inactive) and the toxicity was determined as 5.3%.

Consider `NS(=O)(=O)c1ccc(NC(=O)COC(=O)c2ccc(Cl)nc2)cc1`, for which the % Hoechst-high responders turned out to be 1.74%, the % tubulin-high responders was 3.68% (inactive) and the toxicity turned out to be 9.84%.

As to `COc1ccccc1NC(=O)C1=C(C)Nc2nc3ccccc3n2C1c1cccs1` (stereo not drawn), the % Hoechst-high responders was 37.9%, the % tubulin-high responders is 14.5% (active) and the toxicity came to 54.8%.

Regarding `COc1ccc(C(=O)NN(C)c2nc(-c3ccccc3)cc(C)c2S(C)(=O)=O)cc1`, the % Hoechst-high responders is 3.04%, the % tubulin-high responders was 2.71% (inactive) and the toxicity is 4.33%.

On to `CN(CC(=O)NC1CCCC1)S(=O)(=O)c1cnc[nH]1`, for which the % Hoechst-high responders was 1.61%, the % tubulin-high responders was 4.66% (inactive) and the toxicity is 8.08%.

Regarding `O=C(c1cnn(-c2ccc(Cl)cc2)c1)c1ccccc1O`, the % Hoechst-high responders stood at 3.19%, the % tubulin-high responders was 3.73% (inactive) and the toxicity is 2.4%.

For `COC(=O)C1C(=O)NCC1c1ccc(C)cc1` (stereo not drawn), the % Hoechst-high responders came to 1.21%, the % tubulin-high responders was 1.21% (inactive) and the toxicity worked out at 6.65%.

For `CC(Oc1cccc(NC(=O)c2cccs2)c1)C(=O)c1ccccc1` (stereo not drawn), the % Hoechst-high responders was determined as 1.24%, the % tubulin-high responders is 0.929% (inactive) and the toxicity is 5.37%.

With `Nc1c(C(=O)O)cnn1-c1ccccc1`, the % Hoechst-high responders was 1.87%, the % tubulin-high responders is 1.93% (inactive) and the toxicity was determined as 3.6%.

On to `Cc1ccc(S(=O)(=O)NC(=O)N2CCCC(C)(C)C2)cc1`, for which the % Hoechst-high responders came to 0.922%, the % tubulin-high responders is 1.38% (inactive) and the toxicity was found to be 2.22%.

Regarding `C/C(CC1CC(C)(C)OC1=O)=N/Nc1nc(-c2ccccc2)cs1` (stereo not drawn), the % Hoechst-high responders is 2.24%, the % tubulin-high responders was 6.39% (inactive) and the toxicity was determined as 11.5%.

Take `COc1ccc(C2=NOC(C(=O)NCc3ccco3)C2)cc1OC` (stereo not drawn): the % Hoechst-high responders came to 22.4%, the % tubulin-high responders was 39.6% (active) and the toxicity amounted to 66.2%.

`COc1ccc2nc(Nc3nc4ccc(NC(C)=O)cc4s3)sc2c1`: the % Hoechst-high responders stood at 3.35%, the % tubulin-high responders is 5.83% (inactive) and the toxicity is 4.23%.

Regarding `Cc1cc(C)cc(C(=O)NCC(=O)OCC(=O)N2CCCCC2)c1`, the % Hoechst-high responders amounted to 1.86%, the % tubulin-high responders is 1.01% (inactive) and the toxicity was found to be 6.66%.

On to `CSc1ccc(/C=N\NC(=O)CC(=O)NC(C)C)cc1`, for which the % Hoechst-high responders is 1.95%, the % tubulin-high responders was 3.08% (inactive) and the toxicity worked out at 8.56%.

Regarding `COc1ccc(C2=NN(C(=O)CCC(=O)O)C(c3cccs3)C2)cc1OC` (stereo not drawn), the % Hoechst-high responders was 0.575%, the % tubulin-high responders was 2.36% (inactive) and the toxicity turned out to be 4.5%.

Turning to `COc1ccc(CC(NC(C)=O)C(=O)NC2CCN(C(=O)C3CC3)CC2)cc1OC` (stereo not drawn), the % Hoechst-high responders worked out at 1.12%, the % tubulin-high responders is 2.29% (inactive) and the toxicity is 9.53%.

On to `COc1ccc(C(=O)n2nc(-c3ccc(Cl)cc3)nc2N)cc1OC`, for which the % Hoechst-high responders is 2.89%, the % tubulin-high responders was 4.28% (inactive) and the toxicity was 4.28%.

Regarding `C=CCOC(=O)C1=C(C)NC(SCC(=O)OCC)=C(C#N)C1c1ccc(C)cc1` (stereo not drawn), the % Hoechst-high responders came to 1.55%, the % tubulin-high responders was 2.42% (inactive) and the toxicity was determined as 8.87%.

As to `O=S(=O)(c1ccc(F)cc1)N1CCN(C(=S)NCc2ccco2)CC1`, the % Hoechst-high responders was determined as 3.02%, the % tubulin-high responders is 4.87% (inactive) and the toxicity worked out at 5.01%.

Turning to `COc1cccc(OC)c1C(=O)Nc1ccc(N2CCCCC2)cc1`, the % Hoechst-high responders was 2.3%, the % tubulin-high responders is 2.03% (inactive) and the toxicity stood at 6.37%.

As for `O=C(COC(=O)c1cc(=O)[nH]c2ccccc12)Nc1nc(-c2cccc(Br)c2)cs1`, the % Hoechst-high responders stood at 3.67%, the % tubulin-high responders is 2.11% (inactive) and the toxicity turned out to be 8.74%.

Consider `Cc1ccc(C2CC(=O)NC(SCC(=O)OCc3ccccc3)=C2C#N)o1` (stereo not drawn), for which the % Hoechst-high responders came out at 13%, the % tubulin-high responders is 33.6% (active) and the toxicity stood at 51.7%.

In the case of `CCOc1cc(/C=C(\C#N)c2nc(-c3cccs3)c(NC(C)=O)s2)ccc1O`, the % Hoechst-high responders was 49.3%, the % tubulin-high responders is 16.7% (active) and the toxicity was 32.4%.

Take `CCN1/C(=C/c2ccc3ccc(C)cc3[n+]2CC)Sc2ccccc21`: the % Hoechst-high responders is 2.38%, the % tubulin-high responders was 4.83% (inactive) and the toxicity was determined as 9.09%.

With `Fc1c(F)c(C(F)(F)F)c(F)c(F)c1N1CCN(c2ccc3nnc(C(F)(F)F)n3n2)CC1`, the % Hoechst-high responders turned out to be 7.05%, the % tubulin-high responders is 6.71% (active) and the toxicity came out at 8.52%.

`CN(C)Cc1ccc(F)cc1Sc1cc(Cl)ccc1Cl`: the % Hoechst-high responders stood at 2.47%, the % tubulin-high responders is 4.07% (inactive) and the toxicity amounted to 10%.

As for `COc1ccccc1NC1=NC(c2ccc(Cl)cc2)N=C(N)N1` (stereo not drawn), the % Hoechst-high responders is 46.7%, the % tubulin-high responders is 18% (active) and the toxicity amounted to 42.6%.

Regarding `CCc1ccc2c(c1)C(c1ccc([N+](=O)[O-])cc1)=NNC(c1ccccc1)=N2`, the % Hoechst-high responders came to 3.31%, the % tubulin-high responders was 2.17% (inactive) and the toxicity turned out to be 4.07%.

In the case of `CCOC(=O)CCCN1CC(O)=C(c2nc3ccccc3s2)C1=N`, the % Hoechst-high responders came to 2.61%, the % tubulin-high responders was 4.95% (inactive) and the toxicity amounted to 2.95%.

Consider `Cc1ccc(S(=O)(=O)N(C)C)cc1NC(=O)COC(=O)C1COc2ccccc2O1` (stereo not drawn), for which the % Hoechst-high responders came to 2.45%, the % tubulin-high responders was 3.07% (inactive) and the toxicity amounted to 5.9%.

As to `Cc1ccc(Nc2ccccc2N)cc1`, the % Hoechst-high responders worked out at 19%, the % tubulin-high responders is 25.1% (active) and the toxicity worked out at 21.1%.
